# Screens (PubChem)
# FLuc modulator – firefly luciferase modulation, counter-screen for miR-21 project; P08659; purified FLuc, Km substrates, luminescence inhibition; Potency, µM (top dose mostly 57.5 µM), actives largely listed as inhibitors; 360,000 tested, 6.9% active; AID 588342; note: nearly all actives have a fitted effect of over 55% in size
# Target sequence (P08659 whole entry, looked up): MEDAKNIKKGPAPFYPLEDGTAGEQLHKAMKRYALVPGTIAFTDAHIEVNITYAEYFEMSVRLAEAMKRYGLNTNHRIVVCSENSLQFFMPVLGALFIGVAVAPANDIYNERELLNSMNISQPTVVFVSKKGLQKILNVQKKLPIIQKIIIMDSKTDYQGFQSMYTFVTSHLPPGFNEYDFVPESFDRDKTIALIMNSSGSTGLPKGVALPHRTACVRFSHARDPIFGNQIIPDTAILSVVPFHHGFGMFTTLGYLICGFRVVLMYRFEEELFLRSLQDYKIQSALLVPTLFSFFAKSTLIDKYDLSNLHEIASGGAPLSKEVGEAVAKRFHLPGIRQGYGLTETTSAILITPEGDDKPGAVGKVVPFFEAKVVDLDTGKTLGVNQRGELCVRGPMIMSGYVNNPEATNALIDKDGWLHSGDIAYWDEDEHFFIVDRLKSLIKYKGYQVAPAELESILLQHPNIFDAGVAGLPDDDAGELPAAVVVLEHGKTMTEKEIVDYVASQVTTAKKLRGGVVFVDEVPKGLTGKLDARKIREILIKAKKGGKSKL
#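 Purified P. pyralis luciferase (10nM final) with 10uM D-luciferin and 10uM ATP (Km levels) in 50mM Tris acetate pH 7.5, 10mM Mg acetate, 0.01% Tween-20, 0.05% BSA; qHTS 6-point titration, ~60 µM downward; luminescence read.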
# NPC1 prom act – activates the NPC1 promoter. Potency, µM (doses to about 9.22 µM), actives largely listed as activators. 320,000 tested, 2.4% active. Huh7 NPC1 promoter luciferase reporter, 24 h. AID 485313; note: nearly all actives have a fitted effect of over 60% in size
#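 Luminescence from an NPC1 promoter-driven luciferase reporter in stably transfected Huh7 cells was measured after 24 h compound treatment at 37 °C, followed by 10 min ambient incubation with luciferase detection reagent.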
# ELG1 genotox – inducers of genotoxicity in HEK293T ELG1-luciferase cells; HEK293T ELG1-luciferase reporter, luminescence, 16 h; Potency, µM (highest dose often 46 µM), actives largely listed as activators; 330,000 tested, 1.3% active; AID 504466; note: nearly all actives have a fitted effect of over 60% in size
#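 Step 1: seed 2,000 HEK293T ELG1-luciferase cells per well. Step 2: add compound or DMSO, incubate 16 hr at 37 °C. Step 3: ONE-Glo, 30 min at room temperature, read luminescence.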
# SMN2 splice up – enhancers of SMN2 splice variant expression; 210,000 tested, 2.8% active; AID 1458; HEK293 SMN2-luciferase splicing reporter, luminescence, 30-36 h; Potency, µM (highest dose often 46.1 µM), usual class: activators; note: nearly all actives have a fitted effect of over 55% in size
#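 HEK293 cells carry an SMN2 minigene-luciferase reporter in which exon 7 inclusion puts luciferase in frame. Cells were seeded at 2000 cells/well, attached for 10-12 hours, then exposed to compounds for 30-36 hours at 37C before ONE-Glo luminescence.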
# KinaseGlo FLuc – Kinase-Glo luciferase inhibition (counter-screen); Q27757; Kinase-Glo luciferase, ATP luminescence, 8 min; Potency, µM (titrated, usually from 38.3 µM), actives largely listed as inhibitors; 200,000 tested, 0.28% active; note: nearly all actives have a fitted effect of over 60% in size
#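 Inhibition of Kinase-Glo luciferase light generation was assessed at 10 uM ATP in pH 7.2 imidazole buffer, with luminescence measured after eight minutes at ambient temperature.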
# Rab9 promoter act – activates the Rab9 promoter | Huh7 Rab9 promoter-luciferase reporter, luminescence, 24 h | Potency, µM (titrated, usually from 9.22 µM), actives largely listed as activators | 320,000 tested, 2.8% active | AID 485297; note: nearly all actives have a fitted effect of over 60% in size
#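 Stable Rab9-luc Huh7, 1500 cells/well, 2 h settle; cmpd in DMSO, 24 h, 37 °C/5% CO2; luciferase reagent 10 min RT; luminescence.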
# Numbers stand for hits; i = inactive; ? = inconclusive; nt = no result given; [ ] = dose if it differs, or a comment. The list is not random: actives were taken first. Their share in the collection is about 7.3%. Calls come from the whole dose curve; as a rule, active = well fitted curve in the direction sought with a large enough effect; inconclusive = small, poorly fitted or top-dose-only effect, or another doubt; inactive = no such curve, though single readings can be large; an effect the other way counts as inactive or inconclusive.
SMILES,FLuc modulator,NPC1 prom act,ELG1 genotox,SMN2 splice up,KinaseGlo FLuc,Rab9 promoter act
CN1c2ccsc2C(O)=C(C(=O)Nc2ccccc2)S1(=O)=O,15µM,i,i,i,i,i
Cn1cc(S(=O)(=O)N2CCCC2)cc1C(=O)Nc1ccc(C(F)(F)F)cc1,i,nt,nt,nt,nt,nt
CN(C)c1ccc(C(=O)OCC(=O)c2cccs2)cc1,3.4µM,3.5µM,8.2µM,6.3µM,i,1.8µM
CC(=O)O[C@]1(C(C)=O)CC[C@H]2C3C=C(Cl)C4=CC(=O)[C@@H]5C[C@H]5[C@]4(C)C3CC[C@@]21C (some centres undefined),nt,nt,nt,i,i,nt
Cc1ccc(/C=C/C(=O)N2CCC(Cc3ccccc3)CC2)cc1,21.3µM,i,i,i[1.84 µM],i,i
N#Cc1nc(-c2cccs2)oc1NCC1CCCO1 (centres undefined),i,i,i,i,i,i
COc1ccc2c(c1)O[C@@H](c1ccc3c(c1)OCO3)[C@H](OC(=O)NCc1ccc3c(c1)OCO3)C2=O,nt,nt,nt,i,i,nt
CCc1ccccc1NC(=O)Cn1c(=O)n(Cc2ccco2)c(=O)c2ccccc21,i,nt,nt,i,nt,nt
CC1CCCN(c2ccc(C(=O)NCC3CCCO3)cn2)C1 (centres undefined),?,?,i,12.6µM,i,?
Cc1ccc(C(=O)O/N=C(\N)Cc2cccs2)c(Cl)c1,1.2µM,1.58µM,2.06µM,nt,nt,2µM
COC(=O)c1[nH]c2cc(C)ccc2c1NC(=O)CN1CCCc2ccccc21,24µM,?,i,i,i,?
O=C(CSc1nnc(NC(=O)c2ccccc2F)s1)NCC1CCCO1 (centres undefined),12µM,?,?,nt,nt,?
CSCc1ccc(C(=O)NCc2ccc(F)cc2)cc1,?,i,i,i,i,i
Cc1nc(Nc2ccc(Cl)cc2Cl)sc1C(=O)Nc1ccccc1,17µM,i,i,i,i,i
COc1cccc(OCc2nnc(-c3cccs3)o2)c1,?,i,i,i,i,i
CCCC(=O)Nc1sc(C)c(-c2ccc(OC)cc2)c1C#N,i,i,i,i,i,i
COc1cc(/C=N/NS(=O)(=O)c2ccc(C)cc2)ccc1OCc1ccc(C(=O)O)cc1,0.024µM,0.79µM,?,nt,nt,4.5µM
CCCOc1ccc(C2c3c(oc4ccccc4c3=O)C(=O)N2c2nnc(C(C)C)s2)cc1 (centres undefined),i,nt,nt,i,nt,nt
c1ccc(CCSc2ncnc3nc[nH]c23)cc1,15µM,?,i,i,i,?
CCOC(=O)c1cc(-c2ccccc2)nc2nc(N3CCCCC3)sc12,i,i,i,i,i,i
Cc1ccc2c(=O)cc(C(=O)Nc3ccc(S(=O)(=O)Nc4onc(C)c4C)cc3)oc2c1C,?,nt,nt,i,nt,nt
Cc1ccc(C(=O)Nc2cc3c(oc2=O)CCCC3=O)cc1,21µM,?,?,i,i,?
O=C(NC1CCN(Cc2ccccc2)CC1)c1ccc(Cn2c(=O)c3ccccc3n(Cc3ccc(F)cc3)c2=O)cc1,i,nt,nt,i,nt,nt
Cc1nn(C)c(C)c1CCC(=O)N1CCCC(C(=O)c2cccc(OC(C)C)c2)C1 (centres undefined),i,i,i,nt,nt,i
Cc1ccc(C(=O)N2CCN(Cc3cc(=O)n4nc(-c5ccccc5)sc4n3)CC2)cc1,i,nt,nt,nt,nt,nt
SMILES,FLuc modulator,NPC1 prom act,ELG1 genotox,SMN2 splice up,KinaseGlo FLuc,Rab9 promoter act
CCCCc1nc2cc(C(=O)N3CCCCC3CC(=O)OCC)ccc2o1 (centres undefined),i,i,i,nt,nt,?
Cc1ccc(-n2ncc3c(NC4CCCCCC4)ncnc32)cc1Cl,2.7µM,nt,nt,nt,nt,nt
CCCc1cc(=O)[nH]c(Nc2cc(OC)ccc2OC)n1,i,i,i,1.26µM,i,i
CC1=C(C(=O)Nc2cccc(C(F)(F)F)c2)C2(CCN(C(C)C)CC2)OC1=O,i,nt,nt,nt,nt,nt
Cc1cc2oc(=O)c(CC(=O)O)c(C)c2c2occ(-c3ccccc3)c12,6µM,nt,nt,i,nt,nt
Cc1[nH]c2ccccc2c1/C=N/NC(=O)c1ccccc1,?,i,i,nt,nt,i
COc1cccc(OCc2cc(C(=O)NCc3ccccn3)no2)c1,15µM,?,16µM,nt,nt,2.8µM
CCN(CC)c1ccc2cc(C(=O)Nc3ccccn3)c(=O)oc2c1,0.54µM,0.32µM,?,2.8µM,i,0.11µM
O=C(c1cnn(-c2ccc(F)cc2)c1-n1cccc1)N1CCN(c2ccccc2)CC1,i,nt,nt,nt,nt,nt
Nc1ccc(Nc2nc3ccccc3[nH]2)cc1,i,i,i,nt,nt,i
O=C(Sc1cccc2cccnc12)c1ccccc1Br,24µM,i,i,nt,nt,i
O=C(O)[C@@H]1[C@@H](C(=O)NCc2ccncc2)[C@@H]2C=C[C@@H]1O2,nt,nt,nt,i[9.22 µM],i[7.66 µM],nt
Cc1ccc(-c2cc3nc(C)cc(NCc4ccco4)n3n2)cc1,2.4µM,2.8µM,4.1µM,13µM,i,i
CC1CCc2sc(C(=O)NNC(=S)NC3CC3)cc2C1 (centres undefined),i,?,i,nt,nt,1.1µM
Cc1cc(C)nc(NC(=S)Nc2cccc(F)c2)c1,?,i,i,nt,nt,i
Cc1ccc2[nH]c(SCC(=O)N3CCOCC3)nc2c1C,15.1µM,?,?,6.31µM,i,3.55µM
O=C(Nc1ccc(Cl)c(C(F)(F)F)c1)C(Cc1ccccc1)NS(=O)(=O)c1ccc(Br)s1 (centres undefined),i,nt,nt,i,nt,nt
O=C(N/C(=C/c1cccc(Br)c1)c1nc(=S)[nH][nH]1)c1ccccc1,6.7µM,i,i,i,i,i
C/C(=N\NC(=O)c1ccc(F)cc1)c1cccc(NC(=O)c2cccc(F)c2)c1,i,i,i,nt,nt,i
N/C(=N\OC(=O)CSc1ccccc1)c1ccccn1,13µM,i,?,nt,nt,i
O=C(COc1ccc(Cl)cc1)Nc1cccc(-c2ccc(N3CCOCC3)nn2)c1,1.35µM,3.16µM,2.06µM,nt,nt,1.58µM
COc1ccc(CCNC(=O)C2CCCN(c3nc4c(C)cc(C)cc4s3)C2)cc1OC (centres undefined),?,nt,nt,2.82µM,nt,nt
CCCCCC1CCC(C(=O)O)CC1 (centres undefined),i,i,i,i,i,i
CCOc1ccc(N2CC(NC(=O)C3CCCCC3)CC2=O)cc1 (centres undefined),i,nt,nt,nt,nt,nt
Cc1cc(C)cc(NC(=O)c2ncn(-c3ccccc3)n2)c1,?,nt,nt,11.2µM,nt,nt
SMILES,FLuc modulator,NPC1 prom act,ELG1 genotox,SMN2 splice up,KinaseGlo FLuc,Rab9 promoter act
CCN(CC)c1ccc(/C=N/Nc2nn[nH]n2)cc1,16.9µM,i,i,nt,nt,i
NC(=O)c1ccccc1NC(=O)c1ccc2ccccc2c1,0.54µM,0.89µM,2.3µM,nt,nt,0.56µM
O=C(Nc1ccc(Cl)c([N+](=O)[O-])c1)Nc1nc2ccccc2s1,?,i,i,nt,nt,i
CCOC(=O)c1cc(C)n(CC2CCC(C(=O)Nc3ccccc3OC)CC2)c1C (centres undefined),i,nt,nt,nt,nt,nt
COCCOC(=O)c1[nH]c2c(c1C)C(=O)C(C(=O)OC)C(C)C2 (centres undefined),9.5µM,?,16µM,11µM,i,3.5µM
Cc1cccc(C(=O)Oc2ccc(/C=N/NC(=O)c3ccc(O)cc3)cc2)c1,?,i,i,nt,nt,i
O=C(C1CCC(Cn2c(=O)c3sccc3n(Cc3ccccc3F)c2=O)CC1)N1CCOCC1 (centres undefined),i,nt,nt,nt,nt,nt
CCc1ccc(NC(=O)Nc2cn(C)c(=O)c3ccccc23)cc1,i,nt,nt,nt,nt,nt
CCCc1ccc2oc(C(=O)NCc3nnc(C)o3)c(C)c2c1,9.5µM,2µM,9.2µM,nt,nt,2.8µM
